In PubChem BioAssay AID2521 (Sanford-Burnham Center for Chemical Genomics, 2010) one finds inhibition data, which are given here for 60 molecules.

The structures appear in SMILES notation. Hit rate of the full screen: of about 330,000 compounds, about 1,100 (0.33%) were called active. The full list was thinned out, with actives kept by preference. Values without a mark were called inactive.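 Rule for the calls: active = inhibition above about 40% at 20 µM (limit read from the data); inactive = the rest.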

The target in the assay is Apelin receptor (Homo sapiens) (UniProt P35414). Kind of assay: blockade of apelin-induced APJ beta-arrestin recruitment – CHO-K1 cells, beta-arrestin complementation, luminescence, primary screen (AID 2521).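 Note: cells challenged with 10 nM apelin-13 agonist together with compound; plate controls were apelin-13 plus DMSO wells for no effect and DMSO wells lacking apelin-13 for full effect.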 Particulars: at 20 µM, hits give high values.
Sequence of Apelin receptor (Homo sapiens) (P35414 whole entry, looked up): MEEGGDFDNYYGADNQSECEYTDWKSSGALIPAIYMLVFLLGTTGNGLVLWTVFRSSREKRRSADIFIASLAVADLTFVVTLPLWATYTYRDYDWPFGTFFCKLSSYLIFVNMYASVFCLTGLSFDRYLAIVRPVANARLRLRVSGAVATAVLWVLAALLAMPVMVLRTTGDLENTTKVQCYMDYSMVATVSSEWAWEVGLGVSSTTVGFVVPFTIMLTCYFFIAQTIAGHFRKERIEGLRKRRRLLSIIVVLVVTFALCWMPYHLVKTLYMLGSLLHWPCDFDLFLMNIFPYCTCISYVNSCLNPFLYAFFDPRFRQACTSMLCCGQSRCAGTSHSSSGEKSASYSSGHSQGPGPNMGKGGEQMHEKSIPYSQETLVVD
In the case of `O=C(CC1SC(=Nc2ccccc2)N(Cc2ccccn2)C1=O)Nc1cccc(Cl)c1` (stereo not given), the inhibition is 0.604%.
The figure for `COCCCNc1nc2ccccc2nc1NS(=O)(=O)c1ccc(F)cc1` is 8.77%.
The figure for `CC(=O)C1=C(O)C(=O)N(c2ccc(S(N)(=O)=O)cc2)C1c1ccccc1F` (stereo not given) is 59% (active); for `O=C1C=C(c2ccccc2)CCC1` it is 14.7%; for `Cc1ccc(C(=O)OC2=CC(=O)CC(C)(C)C2)cc1` it is -13.7%.
For `CC(=O)Nc1ccc(NC(=O)CSC2=NS(=O)(=O)c3ccccc3N2)cc1` the value was 17.4%; for `CC1CCN(C(=O)c2cc3nc(C4CC4)cc(C(F)(F)F)n3n2)CC1`, 1.74%; for `Cc1cccc2cc3c(N)c(C(=O)N4CCCc5ccccc54)sc3nc12`, 95.8% (active).
For the molecule `CCOc1ccc(S(=O)(=O)Nc2ccc(S(=O)(=O)Nc3cc(OC)ccc3OC)cc2)cc1`, the inhibition was 15.7%.
For `CN(C)CCOc1cccc(Br)c1` the value was 7.12%; for `O=S(=O)(NCCc1ccc(F)cc1)c1cccc2cccnc12`, 9.75%.
Take `O=C(NCCCc1ccccc1)C1CCC(=O)N(CCc2ccc(Cl)cc2)C1` (stereo not given): the inhibition is 4.1%.
Take `Cc1nc(CN2CCN(C(=O)CCc3nnc(Cc4c[nH]c5ccccc45)o3)CC2)cs1`: the inhibition was 21.1%.
`Cc1ccc(-n2c(C)cc(C(=O)CSc3nnc4ccccn34)c2C)cc1`: the inhibition is -19.2%.
The figure for `COC(=O)c1nc2n(n1)C(c1ccc([N+](=O)[O-])cc1)C(C(=O)Nc1ccc(Cl)cc1)=C(C)N2` (stereo not given) is 2.59%; for `CC1CC2=C(CC1/C=N/NC(N)=S)C(C)(C)CCC2` (stereo not given) it is 49.2% (active); for `Cc1cnc(NC(=O)c2ccccn2)s1` it is 9.6%.
The figure for `CSC1=N/C(=C\C=C\c2cccs2)C(=O)S1` is 5.36%.
For `COc1ccccc1NC(=O)c1c(Br)cnn1C` the value was -0.0339%; for `Cn1c(=O)c2c(-c3cccc(Br)c3)c(C#N)c(N)nc2n(C)c1=O`, -4.62%; for `Clc1ccc(Cn2ncc3c(NCc4cccnc4)ncnc32)cc1`, -0.393%.
`COC(=O)c1sccc1NC(=S)Nc1ccc(C)cc1`: the inhibition was -10.8%.
Consider `COc1cc(/C=N\NC(=O)CNC(=O)c2cccc([N+](=O)[O-])c2)ccc1O`, for which the inhibition is 53.6% (active).
On to `COc1ccc(CCNC(=O)C2CCCN(S(=O)(=O)c3ccc(OC)cc3)C2)cc1` (stereo not given), for which the inhibition was 12.2%.
On to `O=C(CSc1ncnc2c1nnn2Cc1ccc(F)cc1)NC1CCCC1`, for which the inhibition is 23.2%.
For `Cc1ccc(S(=O)(=O)N(Cc2ccc(Cl)cc2)c2ccccc2C(=O)NCc2cccnc2)cc1` the value was -7.26%; for `Cc1ccc(NC(=O)c2sc3nc(N)c(C#N)cc3c2N)cc1`, 5.56%.
For `COc1ccccc1OC(C)C(=O)Nc1ccc(S(=O)(=O)Nc2nccs2)cc1` (stereo not given) the value was 5.98%; for `O=C1Nc2ccc(Br)cc2/C1=N/N=C/C1=C(N2CCOCC2)C(=C\c2ccccc2)/CC1`, 46.4% (active).
Regarding `Cc1cccc(N2CCN(S(=O)(=O)c3ccc4[nH]c(=O)c(=O)[nH]c4c3)CC2C)c1` (stereo not given), the inhibition was 0.293%.
`Cc1c(NC(=O)CSc2cccc3cccnc23)c(=O)n(-c2ccccc2)n1C`: the inhibition was 21.8%.
The figure for `CN1C=CC=C/C1=C1\SC(=S)N(Cc2ccccc2)C1=O` is 3.59%; for `COc1ccc(N2CC(NS(=O)(=O)c3ccc4ccccc4c3)CC2=O)cc1` (stereo not given) it is 1.28%; for `CCC1Nc2ncnc(N3CCN(c4ccccc4)CC3)c2N(Cc2ccc(Cl)cc2)C1=O` (stereo not given) it is 85.9% (active).
The figure for `Cc1cc(C)n(-c2nc(O)cc(=O)[nH]2)n1` is 9%.
The figure for `Cc1cc(/C=N/NC(=O)CC2(C)OCCO2)c(C)n1-c1ccc(Cl)c(Cl)c1` is -22.8%; for `O=C(c1ccccc1F)N(Cc1ccccc1)Cc1ccccc1` it is -6.53%; for `Cc1ccc(C)c2[nH]c(=O)c(CN(Cc3cccnc3)C(=S)NCc3ccco3)cc12` it is 5.44%.
As to `O=C(CSc1nnnn1C1CCCC1)N1CCCCC1`, the inhibition was -7.07%.
Take `Cc1ccc(N=Cc2c(O)n(-c3nccs3)c(=O)c3ccccc23)c(C)c1`: the inhibition was -0.923%.
On to `O=C1/C(=C/c2coc3ccc(O)cc3c2=O)SC(=S)N1c1ccccc1`, for which the inhibition is 29.3%.
Take `CC(=O)c1c(C)[nH]c(C(=O)CN2C(=O)NC(C)(C)C2=O)c1C`: the inhibition was 8.53%.
The figure for `O=S(=O)(c1ccc(NC(=S)NN=C(C2CC2)C2CC2)cc1)N1CCOCC1` is -24.4%; for `CC(C)C(=O)N1CC(=O)Nc2ccc(F)cc2C1c1ccc(F)cc1` (stereo not given) it is 5.88%; for `CCOC(=O)c1cnc(Nc2nc3ccccc3o2)nc1CSC(=S)N1CCCCC1` it is 44.1% (active).
The figure for `CC(=O)C1=C(O)C(=O)N(c2cccnc2)C1c1ccc([N+](=O)[O-])cc1` (stereo not given) is 5.89%; for `CCN(CC(=O)Nc1ccc(OC)cc1)C(=O)CSCc1ccc(C)cc1` it is 12.9%; for `CCOc1cccc2c1OC1(CCCCC1)N1N=C(c3cccnc3)CC21` (stereo not given) it is -4.03%.
The figure for `O=C(CN(C(=O)CNC(=O)c1cccs1)c1cccc(F)c1)NC1CCCCC1` is 15.9%.
As to `COc1ccc(N2CCN(C(=O)CNS(=O)(=O)c3ccc(C)c(C)c3)CC2)cc1`, the inhibition was 3.43%.
For `CC(C)OC(=O)CN1C(=O)C(=O)c2ccccc21` the value was 103% (active).
The figure for `O=C(CCl)NNc1cccc(Cl)n1` is 47.2% (active).
For `CCN(CC)CCCSc1nc2ccccc2s1` the value was 5.23%; for `CCCc1nc2oc3c(OCC)ncnc3c2c2c1COC(C)(C)C2`, 1.23%; for `O=C(NNc1cc(Cl)ccc1Cl)c1cccnc1Cl`, -13.7%.
Take `O=S(N1CCCCCC1)C12CC3CC(CC(C3)C1)C2` (stereo not given): the inhibition is -12.7%.
For `COC(=O)c1ccc(NCC(=O)N2CCCCCC2)cc1` the value was -5.46%.
In the case of `COc1ccc(OC(C)C(=O)Nc2cccnc2)cc1` (stereo not given), the inhibition was 15.8%.
`COC(=O)c1cc(NC(=O)CN2CCC(C(N)=O)(N3CCCCC3)CC2)cc(C(=O)OC)c1`: the inhibition is 12.5%.
The figure for `CN(CC(=O)NCc1cccnc1)S(=O)(=O)c1cc(Cl)ccc1Cl` is -3.77%.
